# Experimental data: PubChem BioAssay AID651821 (The Scripps Research Institute Molecular Screening Center, 2012)
# “And” between values parts separate entries of the source, which are not always exact repeats. Equal values may be shown once. About 4,700 (1.3%) of roughly 370,000 compounds were called active.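 The calls were made as follows: active = inhibition above the plate cutoff, the mean of all test compounds on that plate plus 3 SD (cut at about 35% in these data); inactive = the rest.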 The sample as a whole holds a higher share of actives than the screen did.
# Assay: binders of r(CAG) RNA repeats, primary screen, biochemical, fluorescence (AID 651821);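 also: 0% = DMSO alone and 100% = 100 µM mitoxantrone as full dye displacement; higher means more dye released from RNA so lower well fluorescence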
# Settings: r(CAG) RNA repeat, TO-PRO-1 dye displacement fluorescence; at 3 µM; hits give high values
row,SMILES,inhibition
1,Cn1c2c(c(=O)n(C)c1=O)CN(Cc1ccco1)CN2,-0.1% (inactive)
2,COc1ccc(CC(N)c2csc(NC(=O)Nc3ccc(C(C)C)cc3)n2)cc1 (configuration not stated),30.9% (inactive)
3,O=C(CCCN1C(=O)c2cccc3cccc(c23)C1=O)N1CCN(Cc2ccc3c(c2)OCO3)CC1,-5.35% (inactive)
4,Cc1cccc(C(=O)NC(=S)N2CCN(c3ccc([N+](=O)[O-])cc3)CC2)c1,1.75% (inactive)
5,Cc1ccc(-c2csc(NCCc3nc4cc(Cl)c(Cl)cc4n3CCOCCO)n2)cc1,17.1% (inactive)
6,O=C(c1cc(-c2ccc(Cl)s2)nc2ccccc12)N1CCOCC1,3.5% (inactive)
7,CCOC(=O)[C@H]1Nc2ccc(Cl)cc2[C@@H]2[C@H]1C1CC(c3ccccc31)N2C(=O)OCc1ccccc1 (some centres not stated),8.62% (inactive)
8,Cc1ccccc1S(=O)(=O)N1[C@@H](c2cccc(Cl)c2)C(C(=O)O)=CC[C@H]1c1ccc(Cl)cc1,81.4% (active)
9,O=C(NC(Cc1c[nH]c2ccccc12)C(=O)O)/C(=C/c1ccco1)NC(=O)c1ccccc1 (configuration not stated),20.3% (inactive)
10,CC1CCCN(c2cccc3c2S(=O)(=O)N(Cc2ccc(F)cc2)[C@@H](C)[C@H](c2ccccc2)O3)C1 (some centres not stated),1.44% (inactive)
11,Cc1ccc([C@@H]2CC=C(C(=O)O)[C@H](c3cccc(Cl)c3)N2S(=O)(=O)c2ccc(C)cc2)cc1,77.2% (active)
12,COc1ccc(COC(=O)NC(C(=O)O)c2ccccc2)cc1 (configuration not stated),41.2% (active)
13,COC(=O)[C@]12C[C@H](CC(=O)NCCCN3CCCC3=O)C(=O)N(CCc3ccc(OC)c(OC)c3)C1=C[C@H](COCc1ccccc1)O[C@@H]2C,3.23% (inactive)
14,CC(=O)N1c2ccc(S(=O)(=O)N3CCC(C(=O)NCc4ccc(F)cc4)CC3)cc2CC1C (configuration not stated),1.14% (inactive)
15,COC(=O)Cc1nnn2c1[C@H](C)[C@H](c1ccccc1[N+](=O)[O-])OCC2,2.71% (inactive)
16,Cc1cccc(OCC(=O)Nc2ccc(C(=O)O)cc2NC(=O)COc2cccc(C)c2)c1,50.5% (active)
17,Cc1oc2cc([N+](=O)[O-])c(O)c([N+](=O)[O-])c2c1C(=O)c1ccc(Br)cc1,67.6% (active)
18,COc1cccc(-c2cc(CNC(=O)[C@@H](Cc3ccccc3)NC(=O)[C@H]3O[C@@H](n4cnc(C(N)=O)n4)[C@H](O)[C@@H]3O)no2)c1,6.53% (inactive)
19,Cc1ccc(C(=O)O)c(NC=O)c1OCc1ccccc1,0.76% (inactive)
20,COC(=O)[C@]12C[C@H](CC(=O)NCc3cccc(C(F)(F)F)c3)C(=O)N(Cc3ccc4c(c3)OCO4)C1=C[C@H](COCc1ccccc1)O[C@@H]2C,7.43% (inactive)
21,COc1cc(C2C(C(=O)c3ccco3)=C(O)C(=O)N2c2cc(C)on2)ccc1OCc1ccccc1 (configuration not stated),10.3% (inactive)

row,SMILES,inhibition
1,CN(CCc1ccccc1)C(=O)c1cccc(NC(=O)Cc2ccc([N+](=O)[O-])cc2)c1,1.94% (inactive)
2,CCCn1c(C)cc(-c2csc(NC(=O)CCc3nc4ccccc4c(=O)[nH]3)n2)c1C,24.8% (inactive)
3,CCOc1ccc(C(=O)NC2CCN(CC(=O)NCc3cccs3)CC2)cc1,-7.65% (inactive)
4,CCCC[C@H]1C2CC(OC(=O)NCc3ccccc3)C(C2)[C@H]2CCCCN21 (some centres not stated),2.74% (inactive)
5,CCOc1cc(C(=O)Nc2ccc(S(=O)(=O)Nc3cnc4ccccc4n3)cc2)cc(OCC)c1OCC,66.1% (active)
6,COc1ccc(Cl)cc1C=CC=Nc1ccc(S(N)(=O)=O)cc1,14.6% (inactive)
7,Cc1ccc(S(=O)(=O)N2C[C@H]3C(=O)C[C@@H](c4cccc5ccccc45)N(S(=O)(=O)c4ccc(C)cc4)[C@H]3C[C@H]2c2ccc(Cl)cc2)cc1,13.6% (inactive)
8,Nc1ncnc2c1ncn2[C@@H]1O[C@H](C(=O)N[C@@H](CCc2ccccc2)C(=O)N2CCCN(Cc3cccs3)CC2)[C@@H](O)[C@H]1O,1.07% (inactive)
9,COC(=O)c1cc2c(c3c4cc(F)ccc4n(S(=O)(=O)c4ccccc4)c13)C(=O)N(Cc1ccccc1OC)C2,16.2% (inactive)
10,CC(C)CNS(=O)(=O)CC1NCCc2ccccc21 (configuration not stated),5.19% (inactive)
11,C#CCN([C@H](C(=O)OC)C(C)CC)S(=O)(=O)c1ccccc1Br (some centres not stated),-1.79% (inactive)
12,COc1ccc(CNC(=O)COC(=O)C(CCSC)N2C(=O)c3ccccc3C2=O)cc1 (configuration not stated),3.76% (inactive)
13,COC(=O)CCCC1=CC2=C(c3ccccc3)C(=O)C(C)(OC(=O)C3CCCC3)C(=O)C2=CN1c1ccc(OC)cc1 (configuration not stated),6.99% (inactive)
14,Cc1cc2nc3c(=O)[nH]c(=O)nc-3n(C[C@H](O)[C@H](O)[C@H](O)CO)c2cc1C,-477% (inactive)
15,O=C(CCCOc1ccccc1)Nc1cccc(C(=O)O)c1,6.14% (inactive)
16,O=C(Nc1ccc2c(c1)CCC2)c1cccc(S(=O)(=O)Nc2ccccc2Cl)c1,57.2% (active)
17,O=C1C2C3C=CC(C3)C2C(=O)N1c1ccc(S(=O)(=O)Nc2nccs2)cc1 (configuration not stated),0.76% (inactive)
18,O=C1c2cccc3cccc(c23)C(=O)N1c1cccc(O)c1,4.62% (inactive)
19,COc1ccc(S(=O)(=O)NCCc2c[nH]c3ccccc23)cc1OC,35.2% (active)
20,COC(=O)Cc1cc(=O)n(-c2nc3ccccc3s2)[nH]1,60.6% (active)
21,COC(=O)[C@]1(C#N)CC(=O)N(CC2CCCCC2)[C@@H]1c1ccccc1,0.85% (inactive)

row,SMILES,inhibition
1,COc1ccc(C(=O)OCCN2CCN(C3CN(Cc4cn(Cc5ccccc5F)nn4)S(=O)(=O)C3)CC2)cc1OC (configuration not stated),1.05% (inactive)
2,O=C(Nc1nnc(-c2ccccc2F)s1)c1ccccc1F,0.79% (inactive)
3,CCOC(=O)c1csc(NC(=O)Nc2cccc(OC)c2)n1,61.3% (active)
4,O=C(NCc1ccccc1)[C@H]1CCCN1C(=O)[C@H]1CCCN1C(=O)c1cc(F)cc(F)c1,-2.08% (inactive)
5,O=C(/C=C/Nc1ccc(S(=O)(=O)Nc2cnc3ccccc3n2)cc1)c1cccnc1,5.52% (inactive)
6,CCOc1ccc(NC(=O)C(C)N2C(=O)c3ccccc3C2=O)cc1 (configuration not stated),-4.17% (inactive)
7,COCCCNC(=O)C[C@H]1C[C@@]2(C(=O)OC)C(=C[C@H](C(C)(C)C)O[C@@H]2C)N(Cc2ccc(Cl)cc2Cl)C1=O,1.45% (inactive)
8,CCCCCCC(=O)Nc1nc(C)c(-c2csc(Nc3cc(Cl)ccc3OC)n2)s1,41.8% (active)
9,O=C(COC(=O)CCCN1C(=O)c2cccc3cccc(c23)C1=O)NC1CCS(=O)(=O)C1 (configuration not stated),-0.32% (inactive)
10,O=C(CSc1nc2ccccc2s1)N=Nc1c(O)[nH]c2ccccc12,10.6% (inactive)
11,C[C@H](CO)N1C[C@H](C)[C@@H](CN(C)C(=O)Nc2ccccc2F)OCc2cn(nn2)CCCC1=O,0.24% (inactive)
12,C/C(Cc1ccccc1)=N\NC(=O)CNC(=O)c1cccc(Br)c1,1.32% (inactive)
13,COC(=O)Cc1nnn2c1[C@H](C)[C@H](c1ccccc1Br)OCC2,2.7% (inactive)
14,O=S1(=O)c2c(cccc2N2CCSCC2)Oc2ccccc2CN1Cc1cn(Cc2ccc(F)cc2)nn1,8.25% (inactive)
15,COc1ccccc1C1CC(=O)n2c(nc(-c3ccccc3)c2-c2ccccc2)S1 (configuration not stated),9.44% (inactive)
16,CN1CCCCC(NC(=O)C(C)(C)C)C1=O (configuration not stated),2.33% (inactive)
17,CCN1C(=O)/C(=C2/Sc3ccccc3N2CCCS(=O)(=O)O)SC1=S,51.4% (active) and 69.1% (active)
18,O=C(C1=C(O)C(=O)N(c2ncccn2)C1c1cccs1)c1ccco1 (configuration not stated),-0.3% (inactive)
19,CC(Oc1cccc(Cl)c1)C(=O)Nc1ccc(S(=O)(=O)Nc2ncccn2)cc1 (configuration not stated),8.9% (inactive)
20,O=C1C=C(c2ccc(Cl)cc2)C(=O)N1Nc1ccccc1,8.98% (inactive)
21,CN1CCCc2nc(-c3ccccc3)ccc21,1.01% (inactive)

row,SMILES,inhibition
1,O=C1Nc2ccccc2C1=NN=Cc1ccco1,3.21% (inactive)
2,COC(=O)[C@]12CCCCC=C1N(Cc1ccc(Cl)cc1Cl)C(=O)[C@H](CC(=O)NCc1cccc3ccccc13)C2,12.9% (inactive)
3,CCc1nnc(NS(=O)(=O)c2ccc(NC(=S)NC(=O)/C=C/c3cccs3)cc2)s1,83.9% (active)
4,COC(=O)Nc1ccc(S(=O)(=O)Nc2cc(OC)nc(OC)n2)cc1,1.9% (inactive)
5,O=C(CSc1nnc(-c2ccncc2)n1-c1ccc(Cl)cc1)Nc1ccc(C(=O)O)cc1,3.19% (inactive)
6,CCOc1ccccc1NS(=O)(=O)c1c[nH]c(C(=O)OC)c1,-0.7% (inactive)
7,CCCc1cc(=O)[nH]c(SCC(=O)N2C(C)CCCC2C)n1 (configuration not stated),-1.93% (inactive)
8,Cc1ccc(NC(=O)c2cc(C)nn2-c2ccccc2)c(C)c1,2.01% (inactive)
9,O=C(O)c1ccccc1/C=N/Nc1ccc(S(=O)(=O)Nc2ccc(Cl)cc2)cc1[N+](=O)[O-],67% (active)
10,CC(=O)Nc1nc2ncccn2c1-c1ccc(C(F)(F)F)cc1,0.83% (inactive)
11,COc1ccc(-c2ccccc2C2Cc3nnccc3CN2C(=O)Nc2ccccc2)cc1 (configuration not stated),8.81% (inactive)
12,O=C(CSc1nc2ccccc2nc1N1CCCCC1)N1CCN(S(=O)(=O)c2cccc([N+](=O)[O-])c2)CC1,12% (inactive)
13,CC(C)NC(=O)c1ccc(Sc2ccccc2)c([N+](=O)[O-])c1,-3.38% (inactive)
14,COc1cc(C(=O)Nn2c(CC(C)C)nc3ccccc3c2=O)cc(OC)c1OC,-4.74% (inactive)
15,CCSc1nc(-c2ccc(OC)cc2)cc(-c2ccc(OC)cc2)c1C#N,0.76% (inactive)
16,COC1=C[C@H](C(=O)NCCNC(C)=O)[C@H](C)[C@@H](c2ccccc2)CC1=O,7.1% (inactive)
17,O=C(NCC1(N2CCCCC2)CCCCC1)c1cccc(S(=O)(=O)Nc2ccccc2Cl)c1,16.6% (inactive)
18,Cc1cc(NCCc2c[nH]c3ccccc23)ccc1Oc1cccnc1,7.17% (inactive)
19,CCOc1cc(/C=C(\C#N)c2nc(-c3cccs3)c(NC(C)=O)s2)ccc1O,37.7% (active)
